Eight molecules from PubChem BioAssay (NCATS) can be followed below.

The target in assay [1] is Glucocorticoid receptor (Homo sapiens) (UniProt P04150). Description: GR-GFP Redistribution (AID 450;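 active means compounds whose dose series gives a full or clear partial fitted curve of increased nuclear translocation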; further: potency means the concentration at half of the fitted maximal effect). The conditions noted are these: U2OS GR-GFP nuclear translocation, laser cytometry, 2 h.
The target is the same in assay [2]. The assay can be described thus: GR-EFC Redistribution (AID 451; calls by dose curve; further: potency means the concentration at half of the fitted maximal effect). The following applies: CHO-K1 GR-EFC translocation, beta-gal luminescence, 2 h. The method, boiled down:
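CHO-K1 cells stably expressing nuclear-localized β-gal enzyme acceptor and GR fused C-terminally to the enzyme donor fragment; ligand-driven nuclear translocation restores β-gal by complementation. Compounds titrated up to 46 uM final, 2 h at 37 °C; luminescence read.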

For assay [3], the target named is Mitogen-activated protein kinase 10 (Mus musculus) (UniProt Q61831). Description: JNK3 AlphaScreen Assay (AID 530; active means well fitted curve in either direction with a large enough effect, not every such curve was filed as active;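 further: kinase came from lysate of stimulated human HepG2 cells; signal reports phosphorylation of biotinylated GST-cJun 1-79 at Ser73 with 10 µM ATP; on the % scale 0 is the no-effect control and ±100 the full control effect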). The method, boiled down:
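JNK3 came from HepG2 lysates pre-activated with IL-1beta and TNF-alpha and phosphorylated biotinylated GST-cJun (1-79) at 10 uM ATP, pH 7.6, room temperature. Compounds were titrated. AlphaScreen signal used anti-phospho-cJun (Ser73) antibody.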

Assay [4] has as its target 3',5'-cyclic-AMP phosphodiesterase 4B (Homo sapiens) (UniProt Q07343). Description: qHTS Assay for Inhibitors of PDE-IV (AID 607; active means well fitted activation curve with a large enough effect in the main read-out, with a control signal flat, not every such curve was filed as active; further: % of control where 0% means no effect). The method, boiled down: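 ACTOne HEK293 cells carry a modified cAMP-gated CNG channel and express endogenous PDE4; plated 1000 cells/well, compounds up to 22.9 uM final. Membrane-potential dye fluorescence (ex 535/em 590) was read; parental cells received 10 uM forskolin + 100 uM RO 20-1724.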
(In general: In qHTS, concentration-response curves come from the screen itself.)

Assay [5] is described as follows: qHTS Assay for Lipid Storage Modulators (AID 1519; calls by dose curve; on activity change, negative = inhibition: on the % scale 0 is the no-effect control and ±100 the full control effect). The following applies: Drosophila S3 cells, BODIPY lipid droplet/cell ratio, laser cytometry, cells loaded with oleic acid; for activity change, negative = inhibition: at 57.5 µM (top of the series). The method, boiled down: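 Cells seeded at 5,000 per well were treated with compounds over a concentration series and loaded with oleic acid (400 uM, as added). Lipid droplet fluorescence (488 nm excitation, 500-530 nm channel) was read by laser-scanning cytometry and normalized to 20 uM Triacsin C.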

The target of assay [6] is Ubiquitin carboxyl-terminal hydrolase 1 (Homo sapiens) (UniProt O94782). The assay can be described thus: Inhibitors of USP1/UAF1: Pilot qHTS (AID 504865).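 Further: rhodamine fluorescence freed from ubiquitin-rhodamine substrate followed over time; top concentration of the series differs between compounds; on the % scale 0 is the no-effect control and ±100 the full control effect; nearly all actives have a fitted effect of over 35% in size.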 In outline: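 Kinetic fluorescence assay: 1nM USP1/UAF1, 15 min compound preincubation, then 150nM Ub-Rho; 480/540 nm.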
Sequence of Ubiquitin carboxyl-terminal hydrolase 1 (Homo sapiens) (O94782 whole entry, looked up): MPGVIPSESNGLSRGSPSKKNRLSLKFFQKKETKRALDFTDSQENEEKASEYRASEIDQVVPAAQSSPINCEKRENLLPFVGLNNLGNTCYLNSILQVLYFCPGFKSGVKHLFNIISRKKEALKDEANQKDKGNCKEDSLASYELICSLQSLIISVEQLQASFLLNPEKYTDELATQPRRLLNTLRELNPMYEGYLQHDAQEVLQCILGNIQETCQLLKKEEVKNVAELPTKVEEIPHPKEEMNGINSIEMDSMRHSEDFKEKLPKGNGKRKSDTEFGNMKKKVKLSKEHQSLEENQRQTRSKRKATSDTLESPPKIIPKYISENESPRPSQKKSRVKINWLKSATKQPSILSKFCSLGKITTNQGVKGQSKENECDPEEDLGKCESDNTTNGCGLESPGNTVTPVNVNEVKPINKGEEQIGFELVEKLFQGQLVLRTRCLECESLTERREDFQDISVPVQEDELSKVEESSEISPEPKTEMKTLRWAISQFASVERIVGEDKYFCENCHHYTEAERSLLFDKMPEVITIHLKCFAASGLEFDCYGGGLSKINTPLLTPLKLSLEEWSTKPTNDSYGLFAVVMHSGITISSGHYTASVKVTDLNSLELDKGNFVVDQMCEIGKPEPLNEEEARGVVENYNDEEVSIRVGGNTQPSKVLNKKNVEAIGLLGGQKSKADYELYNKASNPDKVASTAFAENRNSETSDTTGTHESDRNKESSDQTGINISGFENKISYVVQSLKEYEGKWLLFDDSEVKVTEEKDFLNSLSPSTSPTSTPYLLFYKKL
In assay [7] the target is DNA dC->dU-editing enzyme APOBEC-3G (Homo sapiens) (UniProt Q9HC16). The assay can be described thus: qHTS for inhibitors of Vif-A3G interactions: Validation (AID 588379). Further: 0% is about no effect. In outline:
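HeLa cells stably expressing Vif and A3G-eYFP, 700 cells/well, incubated overnight at 37 deg C, then exposed to compound overnight at 37 deg C. Inhibition of Vif-mediated degradation read as increased yellow fluorescence (Ex 488/Em 500-530) by laser-scanning cytometry.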

Assay [8] has as its system Zika virus NS2B-NS3 protease. Description: Primary screen GU AMC qHTS for Zika virus inhibitors (AID 1347154).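 Further: 0% = no-inhibitor control and -100% = no-enzyme control; nearly all actives have a fitted effect of over 70% in size.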 In outline: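 Unlinked Zika NS2B hydrophilic domain/NS3 protease domain noncovalent complex (25 nM final) in 10 mM Tris-HCl pH 8.0, 0.01% Tween 20, with AMC peptide substrate. Fluorescence (ex 340, em 450 nm) change over 15 min, room temperature; percent inhibition fitted to 4-parameter Hill equation.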

Assay [9] in a line: Primary qHTS for small molecule stabilizers of the endoplasmic reticulum resident proteome: Secreted ER Calcium Modulated Protein (SERCaMP) assay (AID 1508630). Further: on the % scale 0 is the no-effect control and ±100 the full control effect. In outline:
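GLuc-SERCaMP-expressing SH-SY5Y cells, pretreated 16 h with compound, are challenged with thapsigargin to empty ER calcium stores; after 4 h, coelenterazine is added directly to the medium and luminescence is imaged.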

Assay [10] has as its target Cytochrome P450 1A2 (Homo sapiens) (UniProt P05177). Description: p450-cyp1a2 (AID 410; calls by dose curve;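 further: -100% = full effect of reference inhibitor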). The method, boiled down:
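Human CYP1A2 (20nM) demethylated Luciferin-ME at its Km (100uM) in 100mM KPO4. After 10 min compound preincubation, NADPH regeneration ran the reaction 60 min at room temperature. Luciferin was read by luminescence, normalized to 57 uM furafylline.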

Assay [11] has as its target Cytochrome P450 2C19 (Homo sapiens) (UniProt P33261). The assay can be described thus: qHTS Assay for Inhibitors and Substrates of Cytochrome P450 2C19 (AID 899). Further: nearly all actives have a fitted effect of over 60% in size. Further: potency means the concentration at half of the fitted maximal effect. The method, boiled down:
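NADPH-dependent conversion of Luciferin-H EGE (10uM, at KM) by 5nM enzyme in 50mM KPO4, 60 min at 37C following 10 min compound preincubation. Stopped with luciferin detection buffer; luminescence read after 20 min.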

Where [12] appears, read: measured here: cell count channel max response.
[13] abbreviates: measured here: lipid channel max response.

Values joined by “and” are separate entries in the source; they are usually repeats but may differ in a detail not shown here. Equal entries are not always repeated. Results filed as inconclusive are left out. Active and inactive are the calls of the source. Unless noted, the call rests on the fitted dose curve; in most records, active means well fitted curve in the direction sought with a large enough effect; inconclusive means small, poorly fitted or top-dose-only effect, or another doubt; inactive means no such curve, though single readings can be large; an effect the other way counts as inactive or inconclusive. Some results are limits rather than exact numbers.

Sequence of DNA dC->dU-editing enzyme APOBEC-3G (Homo sapiens) (Q9HC16 whole entry, looked up): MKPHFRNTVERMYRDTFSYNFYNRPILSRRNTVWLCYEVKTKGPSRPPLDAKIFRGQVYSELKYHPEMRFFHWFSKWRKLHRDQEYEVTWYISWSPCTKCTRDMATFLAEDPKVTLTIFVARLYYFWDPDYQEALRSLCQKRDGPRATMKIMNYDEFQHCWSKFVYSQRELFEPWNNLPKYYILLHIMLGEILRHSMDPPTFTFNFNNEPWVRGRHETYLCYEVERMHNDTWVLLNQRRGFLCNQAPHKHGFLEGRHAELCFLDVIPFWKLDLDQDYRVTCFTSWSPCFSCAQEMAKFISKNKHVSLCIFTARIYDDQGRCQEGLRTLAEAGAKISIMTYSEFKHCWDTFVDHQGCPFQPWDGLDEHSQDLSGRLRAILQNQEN
Sequence of 3',5'-cyclic-AMP phosphodiesterase 4B (Homo sapiens) (Q07343 whole entry, looked up): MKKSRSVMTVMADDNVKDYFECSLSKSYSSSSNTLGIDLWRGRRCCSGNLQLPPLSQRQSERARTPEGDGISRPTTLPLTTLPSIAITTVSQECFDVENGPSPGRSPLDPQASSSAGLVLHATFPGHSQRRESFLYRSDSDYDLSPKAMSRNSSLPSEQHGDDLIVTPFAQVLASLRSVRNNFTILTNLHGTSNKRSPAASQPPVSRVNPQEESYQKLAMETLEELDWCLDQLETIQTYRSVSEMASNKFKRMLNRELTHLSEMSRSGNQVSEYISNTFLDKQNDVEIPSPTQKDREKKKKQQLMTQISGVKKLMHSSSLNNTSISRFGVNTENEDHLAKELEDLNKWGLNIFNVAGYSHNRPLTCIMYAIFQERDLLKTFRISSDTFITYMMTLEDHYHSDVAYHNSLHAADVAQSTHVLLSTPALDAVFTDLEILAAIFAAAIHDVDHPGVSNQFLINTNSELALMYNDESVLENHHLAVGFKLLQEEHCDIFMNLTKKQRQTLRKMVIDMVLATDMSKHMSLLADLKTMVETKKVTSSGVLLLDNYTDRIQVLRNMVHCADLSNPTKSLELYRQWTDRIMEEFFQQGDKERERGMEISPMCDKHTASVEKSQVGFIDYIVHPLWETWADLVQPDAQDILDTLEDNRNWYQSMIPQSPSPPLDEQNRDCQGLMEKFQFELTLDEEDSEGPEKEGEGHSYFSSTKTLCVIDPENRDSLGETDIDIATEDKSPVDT
Sequence of Cytochrome P450 2C19 (Homo sapiens) (P33261 whole entry, looked up): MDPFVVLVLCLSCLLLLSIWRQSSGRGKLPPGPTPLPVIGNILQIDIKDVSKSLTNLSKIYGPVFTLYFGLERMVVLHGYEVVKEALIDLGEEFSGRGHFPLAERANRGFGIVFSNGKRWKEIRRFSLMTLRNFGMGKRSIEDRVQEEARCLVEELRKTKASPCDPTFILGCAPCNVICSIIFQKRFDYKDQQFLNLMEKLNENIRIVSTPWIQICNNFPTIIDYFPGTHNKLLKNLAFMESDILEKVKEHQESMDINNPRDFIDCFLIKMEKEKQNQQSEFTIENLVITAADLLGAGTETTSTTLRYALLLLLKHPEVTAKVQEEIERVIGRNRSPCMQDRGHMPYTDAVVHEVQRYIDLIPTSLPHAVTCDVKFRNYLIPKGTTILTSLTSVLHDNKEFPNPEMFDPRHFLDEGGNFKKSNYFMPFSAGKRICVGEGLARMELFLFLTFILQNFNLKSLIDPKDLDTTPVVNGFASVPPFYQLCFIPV
Sequence of Glucocorticoid receptor (Homo sapiens) (P04150 whole entry, looked up): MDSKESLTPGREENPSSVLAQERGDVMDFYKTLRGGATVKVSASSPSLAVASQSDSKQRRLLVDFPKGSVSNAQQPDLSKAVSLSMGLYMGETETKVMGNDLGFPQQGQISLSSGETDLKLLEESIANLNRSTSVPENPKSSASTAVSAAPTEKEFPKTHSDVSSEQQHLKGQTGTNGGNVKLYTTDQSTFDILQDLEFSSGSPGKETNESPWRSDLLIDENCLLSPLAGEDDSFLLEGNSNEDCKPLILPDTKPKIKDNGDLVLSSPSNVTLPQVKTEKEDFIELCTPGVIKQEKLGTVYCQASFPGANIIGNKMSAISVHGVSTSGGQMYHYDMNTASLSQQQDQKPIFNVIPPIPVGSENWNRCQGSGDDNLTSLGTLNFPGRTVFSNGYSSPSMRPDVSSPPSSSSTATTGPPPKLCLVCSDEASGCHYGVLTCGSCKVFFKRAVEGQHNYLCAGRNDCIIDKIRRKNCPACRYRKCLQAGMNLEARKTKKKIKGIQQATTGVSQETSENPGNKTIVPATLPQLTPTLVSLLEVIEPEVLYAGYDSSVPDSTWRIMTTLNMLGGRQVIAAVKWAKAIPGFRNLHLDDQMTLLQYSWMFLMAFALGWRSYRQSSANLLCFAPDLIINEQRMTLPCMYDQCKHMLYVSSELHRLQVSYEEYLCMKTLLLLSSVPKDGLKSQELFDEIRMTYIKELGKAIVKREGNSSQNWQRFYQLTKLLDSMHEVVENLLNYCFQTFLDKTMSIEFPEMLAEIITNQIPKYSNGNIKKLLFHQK
Sequence of Cytochrome P450 1A2 (Homo sapiens) (P05177 whole entry, looked up): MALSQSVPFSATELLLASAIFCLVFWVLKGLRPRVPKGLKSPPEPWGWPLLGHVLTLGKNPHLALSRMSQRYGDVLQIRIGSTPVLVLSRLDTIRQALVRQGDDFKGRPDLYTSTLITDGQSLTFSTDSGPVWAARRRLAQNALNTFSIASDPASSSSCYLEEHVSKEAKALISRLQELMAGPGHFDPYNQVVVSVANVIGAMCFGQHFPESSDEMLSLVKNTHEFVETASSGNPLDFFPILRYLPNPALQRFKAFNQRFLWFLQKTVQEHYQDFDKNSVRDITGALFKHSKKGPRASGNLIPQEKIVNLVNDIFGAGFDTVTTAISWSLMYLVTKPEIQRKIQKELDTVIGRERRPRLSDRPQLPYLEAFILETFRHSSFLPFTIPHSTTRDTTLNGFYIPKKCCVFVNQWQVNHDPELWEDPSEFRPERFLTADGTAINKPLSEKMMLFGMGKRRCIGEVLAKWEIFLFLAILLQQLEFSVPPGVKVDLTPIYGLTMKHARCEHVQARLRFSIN

For `c1ncc(CC2CCNCC2)[nH]1`, the Potency in [1] and in assay [2] was > 46 µM (inactive) throughout. In addition, the Potency result in assay [3], in assay [4], in [6], in [7], in assay [8] and in assay [9] was “inactive” each time. Besides, the activity change, negative = inhibition in assay [5] is 0.0288% (inactive). Further, the max response is -18.2% in assay [5] (setting [12]) and -15.8% in assay [5] (setting [13]).

With `CC[C@@](N)(C(=O)O)c1ccc(C(=O)O)cc1`, the Potency in assay [1] and in assay [2] was > 46 µM (inactive) in each case. Besides, the Potency entry in [3], in assay [4], in assay [6], in assay [7], in assay [8] and in assay [9] was “inactive” in each case. Also, the activity change, negative = inhibition in assay [5] is 2.13% (inactive). Moreover, the max response in assay [5] (setting [12]) and in assay [5] (setting [13]) was -11.5% in each case.

Take `Cc1ccccc1N=C(N)Nc1ccccc1C`: the Potency entry in assay [10], in assay [3], in assay [6], in assay [7], in [8] and in assay [9] was “inactive” throughout. Moreover, the Potency in assay [2] was > 46 µM (inactive). Moreover, the activity change, negative = inhibition in assay [5] was 3.82% (inactive). In addition, the results for the max response in assay [5] (setting [12]) and in [5] (setting [13]) were 2.46% and 7.24%, respectively.

Regarding `C[C@H](NC[C@H](O)CP(=O)(O)Cc1ccccc1)c1ccc(Cl)c(Cl)c1`, the Potency result in assay [10], in assay [3], in [4], in assay [7], in [8] and in assay [9] was “inactive” throughout. Further, the Potency in assay [1] and in assay [2] was > 46 µM (inactive) each time. The activity change, negative = inhibition in assay [5] is 2.58% (inactive). Further, the max response in assay [5] (setting [12]) came to 0.952%; in assay [5] (setting [13]), 5.21%.

Take `O=C(O)[C@H]1CN[C@H](C(=O)O)C1`: the Potency in assay [1] and in [2] was > 46 µM (inactive) in each case. For the same molecule, the Potency result in assay [3], in assay [11], in assay [6], in [7], in [8] and in assay [9] was “inactive” each time. Moreover, in assay [5], the activity change, negative = inhibition was 1.7% (inactive). For the same molecule, the figures for the max response in [5] (setting [12]) and in assay [5] (setting [13]) were -9.77% and -9.55%, respectively.

With `NCCCNCCCCN(CCCN)/[N+]([O-])=N/O`, the Potency in assay [1] and in assay [2] was > 46 µM (inactive) each time. The Potency result in assay [4], in assay [6], in assay [7], in assay [8] and in [9] was “inactive” each time. In assay [5], the activity change, negative = inhibition was -0.752% (inactive). The max response in [5] (setting [12]) is -8.77%; in assay [5] (setting [13]), -8.94%.

Turning to `N[C@@H](C(=O)O)c1ccc(C(=O)O)c(C(=O)O)c1`, the Potency was > 46 µM (inactive) in assay [1]; > 46 µM (inactive) in [2]; 316 nM (active) and 3.16 µM (active) in assay [11]. Also, the Potency result in [3], in [4], in [6], in [7], in assay [8] and in [9] was “inactive” throughout. Also, the activity change, negative = inhibition in [5] is 1.89% (inactive) and 0.925% (inactive) and 9.39% (inactive). The max response in assay [5] (setting [12]) was -4.21% and -1.65% and 13.2%; in assay [5] (setting [13]) it was -0.754% and -2.49% and 18.8%.

On to `CC(=O)O[C@H](CC(=O)O)C[N+](C)(C)C`, for which the Potency in [1] and in assay [2] was > 46 µM (inactive) each time. Further, in assay [5], the activity change, negative = inhibition is 5.24% (inactive). In addition, the max response was 15% in [5] (setting [12]) and 18.1% in assay [5] (setting [13]). Further, the Potency entry in assay [6], in assay [7], in assay [8] and in assay [9] was “inactive” throughout.
